The text below walks through data of PubChem BioAssay (Tox21).

SMILES strings stand for the structures. Unmarked numbers belong to inactive results. Inconclusive results are not listed. Entries that show only a call come without a potency. Activity calls are given as the source filed them. Calls follow the shape of the full dose curve. Residues, ends and D or L forms follow the SMILES beside them.
Potency is read from the fitted curve at half-maximal effect.

Chain of Acetylcholinesterase (Homo sapiens) (P22303 whole entry, looked up): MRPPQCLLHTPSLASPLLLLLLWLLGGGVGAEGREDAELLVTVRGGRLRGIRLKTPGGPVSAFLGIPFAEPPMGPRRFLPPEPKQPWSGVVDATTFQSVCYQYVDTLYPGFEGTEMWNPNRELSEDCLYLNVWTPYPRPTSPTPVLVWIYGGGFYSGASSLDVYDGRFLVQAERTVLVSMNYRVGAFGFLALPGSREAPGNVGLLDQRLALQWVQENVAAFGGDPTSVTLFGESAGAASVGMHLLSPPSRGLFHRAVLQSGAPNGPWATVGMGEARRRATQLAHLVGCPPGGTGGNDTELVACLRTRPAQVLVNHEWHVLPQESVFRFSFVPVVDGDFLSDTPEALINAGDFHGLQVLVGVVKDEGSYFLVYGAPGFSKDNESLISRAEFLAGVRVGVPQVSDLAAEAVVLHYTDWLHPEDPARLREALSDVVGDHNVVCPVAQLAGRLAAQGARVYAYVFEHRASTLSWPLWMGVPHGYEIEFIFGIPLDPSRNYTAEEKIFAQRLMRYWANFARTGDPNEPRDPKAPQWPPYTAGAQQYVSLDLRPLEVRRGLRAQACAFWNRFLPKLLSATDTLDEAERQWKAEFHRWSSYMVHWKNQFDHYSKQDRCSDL

The target of one test is Acetylcholinesterase (Homo sapiens) (UniProt P22303). Nature of the test: Acetylcholinesterase (AChE) small molecule antagonists: colormetric cell-based qHTS assay (AID 1347395). Also: nearly all actives have a fitted effect of over 30% in size. Conditions: SH-SY5Y cells AChE activity, colorimetric (Ellman); series mostly up to 115 µM. The gist of the method:
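SH-SY5Y cells; cpd 30 min 37 C; + DTNB/acetylthiocholine, 90 min 37 C; colorimetric thiocholine read; qHTS.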
As to `CCOC(=O)COC(=O)c1cc(Oc2ccc(C(F)(F)F)cc2Cl)ccc1[N+](=O)[O-]`, the Potency entry was “inactive”.

Take `CCCCCCC(=O)OCC`: the Potency entry is “inactive”.

As to `CC(=O)N[C@@H](CO)C(=O)N[C@@H](CC(=O)O)C(=O)N[C@@H](CCCCN)C(=O)N1CCC[C@H]1C(=O)O` (Ac-SDKP-OH), the Potency result was “inactive”.

With `Nc1ccc(F)cc1`, the Potency result was “inactive”.

Regarding `C=CC(=O)O`, the Potency entry was “inactive”.

Turning to `CC1=CCCC(C)(C)C12CCC(C)O2` (stereo not drawn), the Potency entry is “inactive”.

For the molecule `CCCCC`, the Potency result was “inactive”.

Take `CCCCCCC(C)Nc1ccc(Nc2ccccc2)cc1` (stereo not drawn): the Potency result was “inactive”.

Take `CC/C=C\CCOC(C)=O`: the Potency result is “inactive”.

Regarding `CCCCCCCCCCCBr`, the Potency entry was “inactive”.

Take `CC(COc1ccccc1)NN` (stereo not drawn): the Potency result is “inactive”.

In the case of `Nc1cnn([C@@H]2O[C@H](CO)[C@@H](O)[C@H]2O)c(=O)n1`, the Potency result is “inactive”.

In the case of `CN(CCCN1c2ccccc2CCc2ccccc21)CC(=O)c1ccc(Cl)cc1`, the Potency result is “inactive”.

For the molecule `CC(C)=CCC[C@H](C)CCO`, the Potency entry was “inactive”.

Regarding `COc1cc(Cl)ccc1Oc1ccc(Cl)cc1Cl`, the Potency entry was “inactive”.

As for `CC1=C2[C@H](/C=C(\C)C(=O)O)CC[C@@H](C)[C@H]2CC1`, the Potency entry was “inactive”.

Consider `CCOCCOCCOC(C)=O`, for which the Potency entry is “inactive”.

Regarding `COc1ccc(Cl)cc1C`, the Potency entry was “inactive”.

Regarding `CC(C)(c1ccc(Oc2ccc3c(c2)C(=O)OC3=O)cc1)c1ccc(Oc2ccc3c(c2)C(=O)OC3=O)cc1`, the Potency entry was “inactive”.

On to `COCCCOCCCOC`, for which the Potency result was “inactive”.

With `O=C(N[C@@H](c1ccccc1)[C@@H]1CCCCN1)c1cccc(C(F)(F)F)c1Cl`, the Potency result was “inactive”.

Turning to `C=CCOc1nc(OCC=C)nc(OCC=C)n1`, the Potency result was “inactive”.

Regarding `Cc1cccc(C)c1NC(=O)CN(CC(=O)O)CC(=O)O`, the Potency result is “inactive”.

On to `O=S(=O)(O)c1ccc2cc(O)c(S(=O)(=O)O)cc2c1`, for which the Potency result is “inactive”.

Regarding `CCC(C)(C)C1CCC(=O)CC1`, the Potency entry is “inactive”.

Regarding `COC(=O)CCCCCCCCC(=O)OC`, the Potency result is “inactive”.

In the case of `CC(C)(C)c1cc(C=O)cc(C(C)(C)C)c1O`, the Potency entry was “inactive”.

Take `CCc1nccnc1C`: the Potency entry is “inactive”.

Consider `O=C1C=CC(=O)N1c1cccc(N2C(=O)C=CC2=O)c1`, for which the Potency result is “inactive”.

Regarding `COC(=O)C1CC(=O)C(C(=O)OC)CC1=O` (stereo not drawn), the activity, negative = inhibition was 2.2% [at 10.5 µM].

Consider `[Ca+2]`, for which the Potency entry is “inactive”.

Consider `c1ccc(-c2nc3ccccc3[nH]2)cc1`, for which the Potency result was “inactive”.

For the molecule `OC(CN1CCC(Cc2ccc(F)cc2)CC1)c1ccc(Cl)cc1` (stereo not drawn), the Potency result was “inactive”.

Regarding `O=C(O)/C=C/c1ccccc1`, the Potency entry is “inactive”.

Turning to `OC[C@@H](O)[C@H](O)[C@@H](O)[C@@H](O)CO`, the Potency result was “inactive”.

On to `CC(C)(C)NCC(O)COc1ccc(NC(=O)NC2CCCCC2)cc1` (stereo not drawn), for which the Potency result is “inactive”.

For the molecule `Clc1cc(Cl)c2c(c1)N=C1CCCCCN1C2`, the Potency was 776 nM (active).

For the molecule `CC12CCC(C(=O)C1=O)C2(C)C` (stereo not drawn), the Potency entry is “inactive”.

Regarding `NS(=O)(=O)c1cc(C(=O)NN2C[C@H]3[C@H]4CCC(C4)[C@H]3C2)ccc1Cl`, the Potency result was “inactive”.

A further test shares this target. The test can be described thus: Acetylcholinesterase (AChE) small molecule antagonists: enzyme-based qHTS assay (AID 1347397). Also: nearly all actives have a fitted effect of over 55% in size. Conditions: Potency: AChE enzyme activity inhibition; outcome: AChE enzyme activity inhibition; series mostly up to 115 µM. The gist of the method: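 Compound or DMSO vehicle was pin-transferred onto recombinant human AChE (50 mU/mL as dispensed) and left 30 min at room temperature. Acetylthiocholine with DTNB then started the reaction, read colorimetrically 10 min later.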
On to `CCOC(=O)COC(=O)c1cc(Oc2ccc(C(F)(F)F)cc2Cl)ccc1[N+](=O)[O-]`, for which the Potency entry was “inactive”.

For `CCCCCCC(=O)OCC`, the Potency entry is “inactive”.

Consider `CC(=O)N[C@@H](CO)C(=O)N[C@@H](CC(=O)O)C(=O)N[C@@H](CCCCN)C(=O)N1CCC[C@H]1C(=O)O` (Ac-SDKP-OH), for which the Potency entry is “inactive”.

For `Nc1ccc(F)cc1`, the Potency result is “inactive”.

Turning to `C=CC(=O)O`, the Potency result is “inactive”.

For `CC1=CCCC(C)(C)C12CCC(C)O2` (stereo not drawn), the Potency result is “inactive”.

Regarding `CCCCC`, the Potency entry was “inactive”.

Take `CCCCCCC(C)Nc1ccc(Nc2ccccc2)cc1` (stereo not drawn): the Potency entry was “inactive”.

For the molecule `CC/C=C\CCOC(C)=O`, the Potency entry is “inactive”.

Consider `CCCCCCCCCCCBr`, for which the Potency entry is “inactive”.

For the molecule `CC(COc1ccccc1)NN` (stereo not drawn), the Potency entry was “inactive”.

Regarding `Nc1cnn([C@@H]2O[C@H](CO)[C@@H](O)[C@H]2O)c(=O)n1`, the Potency entry was “inactive”.

For the molecule `CN(CCCN1c2ccccc2CCc2ccccc21)CC(=O)c1ccc(Cl)cc1`, the Potency entry is “inactive”.

As to `CC(C)=CCC[C@H](C)CCO`, the Potency result was “inactive”.

For the molecule `COc1cc(Cl)ccc1Oc1ccc(Cl)cc1Cl`, the Potency result was “inactive”.

In the case of `CC1=C2[C@H](/C=C(\C)C(=O)O)CC[C@@H](C)[C@H]2CC1`, the Potency entry is “inactive”.

For `CCOCCOCCOC(C)=O`, the Potency result is “inactive”.

With `COc1ccc(Cl)cc1C`, the Potency result is “inactive”.

As to `CC(C)(c1ccc(Oc2ccc3c(c2)C(=O)OC3=O)cc1)c1ccc(Oc2ccc3c(c2)C(=O)OC3=O)cc1`, the Potency entry was “inactive”.

On to `COCCCOCCCOC`, for which the Potency entry was “inactive”.

For `O=C(N[C@@H](c1ccccc1)[C@@H]1CCCCN1)c1cccc(C(F)(F)F)c1Cl`, the Potency entry was “inactive”.

`C=CCOc1nc(OCC=C)nc(OCC=C)n1`: the Potency entry is “inactive”.

As for `Cc1cccc(C)c1NC(=O)CN(CC(=O)O)CC(=O)O`, the Potency result was “inactive”.

Consider `O=S(=O)(O)c1ccc2cc(O)c(S(=O)(=O)O)cc2c1`, for which the Potency result was “inactive”.

In the case of `CCC(C)(C)C1CCC(=O)CC1`, the Potency result was “inactive”.

For the molecule `COC(=O)CCCCCCCCC(=O)OC`, the Potency result is “inactive”.

`CC(C)(C)c1cc(C=O)cc(C(C)(C)C)c1O`: the Potency result was “inactive”.

Take `CCc1nccnc1C`: the Potency entry was “inactive”.

Take `O=C1C=CC(=O)N1c1cccc(N2C(=O)C=CC2=O)c1`: the Potency entry was “inactive”.

As to `COC(=O)C1CC(=O)C(C(=O)OC)CC1=O` (stereo not drawn), the activity change, negative = inhibition is 0.472% [at 10.5 µM].

Turning to `[Ca+2]`, the Potency entry is “inactive”.

In the case of `c1ccc(-c2nc3ccccc3[nH]2)cc1`, the Potency result was “inactive”.

For the molecule `OC(CN1CCC(Cc2ccc(F)cc2)CC1)c1ccc(Cl)cc1` (stereo not drawn), the Potency result was “inactive”.

As for `O=C(O)/C=C/c1ccccc1`, the Potency result was “inactive”.

For the molecule `OC[C@@H](O)[C@H](O)[C@@H](O)[C@@H](O)CO`, the Potency result was “inactive”.

As for `CC(C)(C)NCC(O)COc1ccc(NC(=O)NC2CCCCC2)cc1` (stereo not drawn), the Potency result is “inactive”.

`Clc1cc(Cl)c2c(c1)N=C1CCCCCN1C2`: the Potency is 871 nM (active).

`CC12CCC(C(=O)C1=O)C2(C)C` (stereo not drawn): the Potency entry is “inactive”.

For the molecule `NS(=O)(=O)c1cc(C(=O)NN2C[C@H]3[C@H]4CCC(C4)[C@H]3C2)ccc1Cl`, the Potency entry is “inactive”.
